From PubChem BioAssay AID1159580 (chemical genetic matrix, 2015)
Screen size: about 5,500 compounds; about 2,000 (36%) were called active. Not shown: some 18% with an inconclusive outcome. Rule as the data show it: active = normalized growth mostly below about 0.91 (no sharp cut-off); inconclusive = no clear call, values can overlap the other calls; inactive = mostly above about 0.92. This is one part of the list.

Test: chemical genetic growth profiling, strain panel (AID 1159580);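 also: tested at 20 µM; growth read once vehicle control cultures reached saturation at 30 °C; 1 = growth at the plate median or of vehicle wells; lower values mean less growth of the strain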
Settings: S. cerevisiae deletion strains, growth OD
[1] = locus YAL013W, strain DEP1, stronger effect = lower value
[2] = locus YBR229C, strain ROT2, stronger effect = lower value
[3] = locus YCL061C, strain MRC1, stronger effect = lower value
[4] = locus YDL101C, strain DUN1, stronger effect = lower value
[5] = locus YDR150W, strain NUM1, stronger effect = lower value
[6] = locus YEL061C, strain CIN8, stronger effect = lower value
[7] = locus YGR078C, strain PAC10, stronger effect = lower value
[8] = locus YHR030C, strain SLT2, stronger effect = lower value
[9] = locus YHR087W, strain rtc3, stronger effect = lower value
[10] = locus YJR043C, strain POL32, stronger effect = lower value
[11] = locus YJR075W, strain HOC1, stronger effect = lower value
[12] = locus YLR039C, strain RIC1, stronger effect = lower value
[13] = locus YLR058C, strain SHM2 (second series), stronger effect = lower value
[14] = locus YLR085C, strain ARP6, stronger effect = lower value
[15] = locus YLR262C, strain YPT6, stronger effect = lower value
[16] = locus YML094W, strain GIM5, stronger effect = lower value
[17] = locus YMR219W, strain ESC1, stronger effect = lower value
[18] = locus YMR263W, strain SAP30, stronger effect = lower value
[19] = locus YMR307W, strain GAS1, stronger effect = lower value
[20] = locus YNL153C, strain GIM3, stronger effect = lower value
[21] = locus YNL298W, strain CLA4 (second series), stronger effect = lower value
[22] = locus YNL322C, strain KRE1, stronger effect = lower value
[23] = locus YNR030W, strain Alg12, stronger effect = lower value
[24] = locus YPL055C, strain LGE1, stronger effect = lower value
[25] = locus YPL241C, strain CIN2, stronger effect = lower value
[26] = locus YPR135W, strain CTF4, stronger effect = lower value

Measured: normalized growth

Fc1cccc(Cl)c1Cn1nnc(N2CCCCC2)n1
active: [8] 0.444 | [14] 0.762 | [26] 0.534
inactive: [1] 0.973 | [2] 0.96 | [3] 0.977 | [4] 0.992 | [5] 1.01 | [6] 0.966 | [7] 0.946 | [9] 0.941 | locus YJL187C, strain SWE1, stronger effect = lower value 0.969 | [10] 0.982 | [11] 0.914 | [12] 0.851 | [13] 0.969 | [15] 0.881 | [16] 0.918 | [17] 0.962 | [18] 0.976 | [19] 0.825 | [20] 0.962 | [21] 0.984 | [22] 0.961 | [23] 0.926 | [24] 0.959 | [25] 0.909

ON(Cc1c(F)cccc1Cl)Cc1c(F)cccc1Cl
inactive: [1] 0.985 | [2] 1.01 | [3] 0.997 | [4] 0.978 | [5] 0.951 | [6] 1.02 | [7] 0.979 | [8] 0.989 | [9] 0.986 | [10] 1.01 | [11] 0.986 | [12] 0.816 | [13] 1 | [14] 0.987 | [15] 0.829 | [16] 1.01 | [17] 0.988 | [18] 0.992 | [20] 0.976 | [21] 1.01 | [22] 0.987 | [23] 0.993 | locus YOL006C, strain TOP1, stronger effect = lower value 0.966 | [24] 1.02 | [25] 1 | [26] 0.852

COc1ccccc1NC(=O)Nc1nc(-c2cccnc2)nc2ccccc12
inactive: [1] 1.01 | locus YAL040C, strain CLN3, stronger effect = lower value 1.02 | locus YCL061C, strain MRC1 (second series), stronger effect = lower value 1 | locus YDR363W, strain ESC2, stronger effect = lower value 1.02 | locus YER002W, strain NOP16, stronger effect = lower value 1.04 | [7] 0.993 | locus YGR229C, strain SMI1, stronger effect = lower value 1.01 | [18] 1.01 | [19] 1.02 | locus YNL128W, strain TEP1, stronger effect = lower value 0.998 | locus YNL175C, strain NOP13, stronger effect = lower value 0.977 | locus YNL197C, strain WHI3, stronger effect = lower value 1.01 | locus YNL224C, strain SQS1, stronger effect = lower value 1.01 | locus YOR083W, strain WHI5 (second series), stronger effect = lower value 1.01 | [24] 1.01
